CYP2C19 activ – increases human CYP2C19 enzyme activity. P33261. recombinant CYP2C19, luciferin-H EGE luminescence; stronger effect = higher value; 0 = fully inhibited enzyme, 1 = untreated enzyme. activation factor at 5 µM. 96,000 tested, under 10 active. AID 1025;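 active = activation factor of at least 2 at 5 µM in the primary screen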;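 note: 0 = wells with 2.5 mM tranylcypromine and 1 = vehicle-only wells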
hDAT+cocaine – changed human dopamine transporter uptake under cocaine IC80; Q01959; LLC-PK1 hDAT cells, [14C]-dopamine uptake with cocaine IC80; actives deviate in either direction; B-score at 10 µM; 110,000 tested, 1.3% active; AID 449768;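 active = Z score or B-score, a plate-position-corrected score, falls beyond the plate's 99.7% confidence bounds, in either direction; inactive = both scores lie inside the 99.7% bounds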;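 note: scored against the spread of the other compound wells on the same plate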
CYP2C9 inh – human CYP2C9 inhibition; AID 777; P11712; CYP2C9 Supersomes, luciferin-H conversion, luminescence; 96,000 tested, 20% active; inhibition, % at 5 µM;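 active = blocking of liver enzyme CYP2C9 beyond about 50% at 5 µM, limit read from the data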
D1 mod – allosterically modulates the human D1 dopamine receptor | P21728 | HEK293 D1, CRE-luciferase, dopamine EC30 potentiation; actives deviate in either direction | B-score at 10 µM | 58,000 tested, 5.9% active | AID 641;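 active = luminescence count or its row- and column-corrected plate score outside the 99.7% band of the plate's sample wells, on either side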
Target sequence (P21728 whole entry, looked up): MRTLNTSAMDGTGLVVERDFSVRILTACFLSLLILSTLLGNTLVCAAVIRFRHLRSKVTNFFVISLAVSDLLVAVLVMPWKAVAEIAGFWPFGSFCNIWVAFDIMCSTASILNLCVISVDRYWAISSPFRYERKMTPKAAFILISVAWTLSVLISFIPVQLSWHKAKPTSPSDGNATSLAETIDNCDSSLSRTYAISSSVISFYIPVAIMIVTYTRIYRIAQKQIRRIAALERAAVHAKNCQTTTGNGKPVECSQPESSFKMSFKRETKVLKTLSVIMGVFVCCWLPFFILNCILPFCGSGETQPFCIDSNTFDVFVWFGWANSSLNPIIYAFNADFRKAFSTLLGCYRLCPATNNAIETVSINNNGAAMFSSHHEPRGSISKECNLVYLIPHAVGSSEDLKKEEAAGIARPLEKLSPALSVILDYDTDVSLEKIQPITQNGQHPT
CYP2C9 activ – increases human cytochrome P450 2C9 activity; 96,000 tested, 1.4% active; activation factor at 5 µM; AID 1024; P11712; recombinant CYP2C9, luciferin-H conversion, luminescence; stronger effect = higher value; factor 1 = untreated enzyme, 0 = blocked;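 active = activation factor of 2 or more for CYP2C9 at a 5 µM dose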;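 note: 0 = sulfaphenazole-blocked wells and 1 = vehicle-only wells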
CYP2C19 inh – inhibitors of human CYP2C19 | P33261 | CYP2C19 Supersomes, luciferin-H EGE luminescence, 30 min | inhibition, % at 5 µM | 96,000 tested, 21% active;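 active = CYP2C19 inhibition above a set limit at 5 µM in the primary screen, cut at about 50% in these data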;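 note: plate controls were negative control wells for no effect and 2.5 mM tranylcypromine positive control for full effect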
The depositor's hits bear a star. In the library only some 28% were active in any assay of this set; here they are far more common.

For O=C(O)C1=C[C@H](c2csc3ccccc23)C[C@H](OCCCCO)O1 the results were hDAT+cocaine -1.32.
For Cc1ccc(-c2cc(C(=O)N/N=C/c3c(C)nn(-c4ccccc4)c3C)[nH]n2)cc1 the results were CYP2C19 activ 0.7, CYP2C9 inh 24.6, CYP2C9 activ 0.8 and CYP2C19 inh 28.8.
CN(C(=O)COc1ccccc1)c1nnc(C23CC4CC(CC(C4)C2)C3)s1 was read as hDAT+cocaine -0.545.
`COc1ccc(OC)c2c1C(=O)c1ccccc1C2=O` gave CYP2C19 activ 0.9, hDAT+cocaine 0.38, CYP2C9 inh 17.5, CYP2C9 activ 0.8 and CYP2C19 inh 6.9.
`CCCN1CCN(C(=O)c2cn(CC(C)C)c(=O)c3cc(OC)c(OC)cc23)CC1` gave CYP2C19 activ 1.1, CYP2C9 inh 10.8, D1 mod -1.38, CYP2C9 activ 0.9 and CYP2C19 inh -6.1.
For CC(OC(=O)CN(C)S(=O)(=O)c1ccc(Cl)cc1)C(=O)Nc1cccc(Cl)c1 (stereo not given) the results were CYP2C19 activ 0.6, hDAT+cocaine 0.168, CYP2C9 inh 20.4, CYP2C9 activ 0.8 and CYP2C19 inh 36.9.
Cc1ccc(C)c(NC(=O)CSc2n[nH]c(-c3ccncc3)n2)c1 was read as CYP2C19 activ 0.3, hDAT+cocaine -0.659, CYP2C9 inh 95.8*, D1 mod 0.682, CYP2C9 activ 0 and CYP2C19 inh 66.1*.
Screening Fc1ccc(Cn2ccc(-c3cnc(-c4ccccc4)s3)n2)cc1 returned CYP2C19 activ 0.1, hDAT+cocaine -0.563, CYP2C9 inh 96.9*, CYP2C9 activ 0 and CYP2C19 inh 92.0*.
Cc1[nH]n(-c2ccc(Cl)cc2)c(=O)c1C=Nc1ccc(S(=O)(=O)N2CCOCC2)cc1 was read as CYP2C19 activ 1, hDAT+cocaine 1.02, CYP2C9 inh 13.7, CYP2C9 activ 0.9 and CYP2C19 inh -2.4.
Screening CCCC[C@@H]1CNC(=S)N1CCCC returned hDAT+cocaine -0.717.
Cc1cc(N2C(=O)C(=O)/C(=C(/O)c3ccc(F)cc3)C2c2ccc(Cl)cc2)no1 (stereo not given) was read as CYP2C19 activ 1, hDAT+cocaine 0.538, CYP2C9 inh 56.7*, D1 mod -0.0182, CYP2C9 activ 0.4 and CYP2C19 inh 3.3.
For COC(=O)c1cn(CC(=O)NCc2ccco2)c2ccccc12 the results were CYP2C19 activ 0.1, hDAT+cocaine 0.0173, CYP2C9 inh 29.9, CYP2C9 activ 0.7 and CYP2C19 inh 91.8*.
Screening Cc1cc(/C=N/n2cnnc2)c(C)n1-c1cccc(Cl)c1 returned CYP2C19 activ 0, CYP2C9 inh 95.2*, D1 mod 0.163, CYP2C9 activ 0 and CYP2C19 inh 99.4*.
CCOC(=O)c1ccc(NC(=O)CSCc2ccco2)cc1 was read as CYP2C19 activ 0.7, hDAT+cocaine 1.19, CYP2C9 inh 47.6, D1 mod -0.741, CYP2C9 activ 0.5 and CYP2C19 inh 25.4.
For CSCC[C@H](NC(=O)CCNC(C)=O)c1nc2ccccc2[nH]1 the results were CYP2C19 activ 1, hDAT+cocaine 0.934, CYP2C9 inh -11.5, CYP2C9 activ 1.1 and CYP2C19 inh -2.5.
COc1ccc(NS(=O)(=O)c2ccc(C)c(C(=O)O)c2)cc1 was read as CYP2C19 activ 1, hDAT+cocaine 1.35, CYP2C9 inh 8.9, D1 mod 0.374, CYP2C9 activ 0.9 and CYP2C19 inh -4.5.
COc1ccc(Cc2nnc(NC(=O)Cn3cnc4c3c(=O)n(C)c(=O)n4C)s2)cc1 was read as hDAT+cocaine -0.544.
COC(=O)CN1CCN(C(=O)c2ccc(F)cc2)c2ccccc2C1 was read as CYP2C19 activ 0.5, hDAT+cocaine 0.0807, CYP2C9 inh 1.2, D1 mod -0.309, CYP2C9 activ 1 and CYP2C19 inh 53.3*.
Screening CC(C)C(=O)N1CCC2(CC1)Oc1ccc(Cl)cc1C(=O)C21CC(c2cccnc2)=NO1 (stereo not given) returned hDAT+cocaine 0.656.
`COc1cc(Cl)ccc1NC(=O)COc1ccccc1C(=O)N1CCN(c2ccc(O)cc2)CC1` gave CYP2C19 activ 0.2, CYP2C9 inh 81.7*, D1 mod 1.12, CYP2C9 activ 0.2 and CYP2C19 inh 79.3*.
For Cn1cnnc1SCC(=O)Nc1ccc2nc(SCc3ccccc3F)sc2c1 the results were CYP2C19 activ 0.5, hDAT+cocaine 2.34, CYP2C9 inh 60.0*, CYP2C9 activ 0.4 and CYP2C19 inh 47.0.
Screening COc1ccc(Cc2nnc(SCC(=O)c3ccc(OC)cc3)o2)cc1 returned CYP2C19 activ 0.7, hDAT+cocaine -0.388, CYP2C9 inh 19.2, D1 mod 0.902, CYP2C9 activ 0.8 and CYP2C19 inh 34.9.
Screening Cc1cc(S(=O)(=O)Nc2c(C(=O)O)[nH]c3ccccc23)ccc1F returned CYP2C19 activ 0.1, hDAT+cocaine -0.486, CYP2C9 inh 78.6*, D1 mod 0.0223, CYP2C9 activ 0.2 and CYP2C19 inh 91.9*.
Screening CSc1nc2ccc(NC(=O)CSc3nnc(N)s3)cc2s1 returned CYP2C19 activ 1, hDAT+cocaine -0.0301, CYP2C9 inh 70.7*, CYP2C9 activ 0.3 and CYP2C19 inh 1.6.
CC(C)(C)SCCNS(=O)(=O)c1ccc(F)cc1 was read as CYP2C19 activ 0.9, hDAT+cocaine 0.414, CYP2C9 inh 39.8, D1 mod -0.0856, CYP2C9 activ 0.6 and CYP2C19 inh 13.6.
Cc1cccc(OCC(=O)Nc2ccc(N3CCCC3)cc2)c1C was read as CYP2C19 activ 0.7, hDAT+cocaine -0.323, CYP2C9 inh -20.9, D1 mod 1.04, CYP2C9 activ 1.2 and CYP2C19 inh 25.3.
Cc1c(C(=O)Nc2ccc(Cl)cc2)c2ccccn2c1C(=O)c1ccccc1 was read as CYP2C19 activ 0.9, hDAT+cocaine -9.53*, CYP2C9 inh 32.8, CYP2C9 activ 0.7 and CYP2C19 inh 14.6.
Screening O=C(CCN1c2ccccc2Sc2ccccc21)OCc1nnc(-c2ccccc2)o1 returned CYP2C19 activ 0, hDAT+cocaine -1.1, CYP2C9 inh 95.1*, D1 mod -0.16, CYP2C9 activ 0 and CYP2C19 inh 95.7*.
`CCOc1cccc(C(=O)Nc2nc(-c3ccc(S(=O)(=O)N4CCOCC4)cc3)cs2)c1` gave CYP2C19 activ 0.7, hDAT+cocaine -0.31, CYP2C9 inh 64.9*, D1 mod -1.68, CYP2C9 activ 0.4 and CYP2C19 inh 26.4.
`c1cc(-c2nc3ccccc3o2)nc(-c2nc3ccccc3o2)c1` gave D1 mod -0.775.
Screening c1ccc2nc(-c3nc4ccccc4o3)ccc2c1 returned CYP2C19 activ 0.3, hDAT+cocaine -0.832, CYP2C9 inh 42.7, D1 mod -3.95*, CYP2C9 activ 0.6 and CYP2C19 inh 71.3*.

High-throughput results (PubChem BioAssay)
